Results taken from PubChem BioAssay.
Calls of active or inactive are those of the source. No rule for the calls is given here.

Target: Pantothenate synthetase (Mycobacterium tuberculosis (strain ATCC 25618 / H37Rv)) (UniProt P9WIL5)
Test: Recombinant Mtb pantothenate synthetase (PanC) inhibitors, coupled enzyme, confirmatory (AID 375);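 also: 0% = full reaction with vehicle and 100% = no enzyme background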
Conditions: coupled enzyme assay; at 10 µM, active compounds read high

Pantothenate synthetase (Mycobacterium tuberculosis (strain ATCC 25618 / H37Rv)), sequence (P9WIL5 whole entry, looked up): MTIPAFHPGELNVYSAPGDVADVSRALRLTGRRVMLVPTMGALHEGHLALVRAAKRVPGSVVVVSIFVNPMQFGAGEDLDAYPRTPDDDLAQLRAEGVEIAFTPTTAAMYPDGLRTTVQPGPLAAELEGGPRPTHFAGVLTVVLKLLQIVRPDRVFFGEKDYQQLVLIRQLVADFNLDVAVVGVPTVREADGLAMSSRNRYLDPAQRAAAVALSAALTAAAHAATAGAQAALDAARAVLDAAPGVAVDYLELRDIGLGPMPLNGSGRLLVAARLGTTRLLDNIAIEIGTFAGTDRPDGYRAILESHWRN

**Q.** How did the inhibition turn out when `COc1ccc(OC)c(C2=NOC(C(=O)Nc3cccnc3)C2)c1` (stereo not given) was run?
**A.** 0% (inactive)

**Q.** Which inhibition does the source give for `COCCn1cc(C(=O)NCCCN2CCC(C)CC2)c2c3ccccc3n(C)c2c1=O` here?
**A.** 2% (inactive)

**Q.** With `N#Cc1cnc(SCCc2ccccc2)nc1N` as the compound, how does the inhibition read?
**A.** 0% (inactive)

**Q.** With `Cc1ccc2oc(-c3ccccc3C(=O)O)cc(=O)c2c1` as the compound, how does the inhibition read?
**A.** 13% (inactive)

**Q.** How did the inhibition turn out when `CC(C)CCNC(=O)NC(=O)CSc1nnc(COc2ccccc2Cl)o1` was run?
**A.** 7% (inactive)

**Q.** Which inhibition does the source give for `O=S(=O)(c1cccc2c(S(=O)(=O)N3CCCC3)cccc12)N1CCCC1` here?
**A.** 0% (inactive)

**Q.** With `c1ccc(-c2nnc(CN3CCC4(CC3)OCCO4)o2)cc1` as the compound, how does the inhibition read?
**A.** 1% (inactive)

**Q.** How did the inhibition turn out when `Cc1ccc(CCNC(=O)C2CCN(S(=O)(=O)c3ccc4c(c3)CCC(=O)N4)CC2)cc1` was run?
**A.** 0% (inactive)

**Q.** How did the inhibition turn out when `CC(=O)N1CCc2cc(S(=O)(=O)CCC(=O)Nc3cccc(F)c3)ccc21` was run?
**A.** 0% (inactive)

**Q.** Which inhibition does the source give for `CCC1SC2=NC(C)=C(C(=O)OC)C(c3ccc(C)cc3)N2C1=O` (stereo not given) here?
**A.** 7% (inactive)

**Q.** `Cc1ccccc1NC(=O)c1ccccc1` was tested. Which inhibition did it give?
**A.** 10% (inactive)

**Q.** How did the inhibition turn out when `CN(C(=O)CSc1nc2c(c(=O)[nH]1)CCCC2)C1CCCCC1` was run?
**A.** 0% (inactive)

**Q.** With `CCOC(=O)C1CCCN(C(=O)c2cccs2)C1` (stereo not given) as the compound, how does the inhibition read?
**A.** 8% (inactive)

**Q.** For `CCn1c(SCc2cccc(C(F)(F)F)c2)nnc1-c1ccco1`, which inhibition is on record?
**A.** 0% (inactive)

**Q.** `CCOC(=O)N1CCN(C(=O)CSc2ncnc3ccccc23)CC1` was tested. Which inhibition did it give?
**A.** 0% (inactive)

**Q.** With `Cc1nc2ccc(C(=O)c3ccccc3)cc2[nH]1` as the compound, how does the inhibition read?
**A.** 0% (inactive)

**Q.** `Cn1c(=O)cc(SCC(=O)N2CCOCC2)c2ccc(Cl)cc21` was tested. Which inhibition did it give?
**A.** 0% (inactive)

**Q.** `C=CCc1cc(OC)ccc1OCC(O)CN1CCN(c2ccc(OC)cc2)CC1` (stereo not given) was tested. Which inhibition did it give?
**A.** 1% (inactive)

**Q.** With `O=C1CSC(=Nc2ccc(O)cc2)N1c1ccc(O)cc1` as the compound, how does the inhibition read?
**A.** 0% (inactive)

**Q.** Which inhibition does the source give for `CC1(C)Cc2c(sc3c2c(=N)n(Cc2ccco2)c(=O)n3Cc2ccccc2)CO1` here?
**A.** 0% (inactive)

**Q.** How did the inhibition turn out when `CCOC(=O)/C=C1\SCC(=O)N1Cc1nnc(-c2ccccc2Br)o1` was run?
**A.** 0% (inactive)

**Q.** With `Cc1cccc(C)c1NC(=O)CC(NCc1ccco1)C(=O)O` (stereo not given) as the compound, how does the inhibition read?
**A.** 0% (inactive)

**Q.** Which inhibition does the source give for `CCOc1ccc2cc(C#N)c(SCC(=O)N3CCC(C)CC3)nc2c1` here?
**A.** 10% (inactive)

**Q.** With `O=C(CSc1n[nH]c(=O)[nH]c1=O)c1ccccc1` as the compound, how does the inhibition read?
**A.** 0% (inactive)

**Q.** For `Cn1c(=O)[nH]c(=O)c2c1ncn2CCN1CCOCC1`, which inhibition is on record?
**A.** 0% (inactive)

**Q.** For `O=C(COc1ccc(S(=O)(=O)NC2CCCCC2)cc1Cl)NCC1CCCO1` (stereo not given), which inhibition is on record?
**A.** 0% (inactive)

**Q.** `COc1cccc(NC(=O)CSc2nnc(-c3cc(-c4ccccn4)nc4ccccc34)o2)c1` was tested. Which inhibition did it give?
**A.** 2% (inactive)

**Q.** Which inhibition does the source give for `CC(C)CNC(=O)c1ccccc1NC(=O)CN(c1ccc2c(c1)OCCO2)S(C)(=O)=O` here?
**A.** 0% (inactive)

**Q.** With `O=C(Cc1ccc(S(=O)(=O)N2CCCC2)s1)Nc1nc2c(s1)CCCC2` as the compound, how does the inhibition read?
**A.** 1% (inactive)

**Q.** `Cc1c(C)c2ccc(OC3CCCCC3=O)cc2oc1=O` (stereo not given) was tested. Which inhibition did it give?
**A.** 2% (inactive)

**Q.** How did the inhibition turn out when `N#Cc1c(N2CCCC2)nc(N)c2c(N)nc(N3CCCC3)cc12` was run?
**A.** 0% (inactive)

**Q.** For `O=C(Oc1cccc2cccnc12)c1cccc(-n2cnnn2)c1`, which inhibition is on record?
**A.** 0% (inactive)

**Q.** `COc1ccccc1N(CC(=O)NC1CCCC1)C(=O)c1csnn1` was tested. Which inhibition did it give?
**A.** 1% (inactive)

**Q.** With `COc1cc2c(cc1OC)CN(CC(=O)Nc1cccc(C)c1)CC2` as the compound, how does the inhibition read?
**A.** 11% (inactive)

**Q.** For `Cc1ccc(C)c2[nH]c(=O)c(CCNC(=O)c3ccc(Br)o3)cc12`, which inhibition is on record?
**A.** 0% (inactive)

**Q.** For `CN(C)c1ccc(CNn2cnnc2)cc1`, which inhibition is on record?
**A.** 2% (inactive)

**Q.** `CC1CN(Cc2nc3c(c(=O)[nH]c(=O)n3C)n2CC(N)=O)CC(C)O1` (stereo not given) was tested. Which inhibition did it give?
**A.** 4% (inactive)

**Q.** Which inhibition does the source give for `CCSC1=C(C#N)C(c2cccc(OC)c2)CC(=O)N1` (stereo not given) here?
**A.** 6% (inactive)

**Q.** Which inhibition does the source give for `CC(NC(=O)OCc1ccccc1)C(=O)N1CC(O)CC1C(=O)O` (stereo not given) here?
**A.** 0% (inactive)

**Q.** Which inhibition does the source give for `CC(=O)N1CCc2c(sc(NC(=O)c3ccc(S(=O)(=O)N(C)C)cc3)c2C#N)C1` here?
**A.** 0% (inactive)
